# DAX1 inh-1: inhibitors of human orphan nuclear receptor DAX1 (NR0B1) | P51843 | inhibition, % at 6.75 µM | hit rate 0.99% among 340,000 | HEK293 Gal4-DAX1 luciferase reporter, luminescence;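 active = inhibition above the mean over all tested compounds plus 3 SD, cut at about 4.2% in these data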;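 also: 0% = DAX1-transfected cells with DMSO and 100% = empty-vector control cells with DMSO; inhibition shows as a rise in luminescence from relieved DAX1 repression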
# ssDAF12 agonist: activates DAF-12 receptor from parasite S. stercoralis; HEK293 ssDAF-12/GRIP1 lit1-tk-luc reporter, luminescence; % of 3 µM dafachronic acid response; activation, % at 6.8 µM; hit rate 1% among 370,000;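 active = activation above the mean over all tested compounds plus 3 SD, cut at about 0.9% in these data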;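 also: 0% = DMSO-only wells and 100% = 3 µM delta7-dafachronic acid wells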
# DAX1 inh-2: DAX1 (NR0B1) inhibition, primary screen. HEK293T StAR-luciferase reporter, SF-1/DAX-1 repression relief. inhibition, % at 6.8 µM. hit rate 1.1% among 370,000. AID 652010;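 active = inhibition above the mean over all tested compounds plus 3 SD, cut at about 3.6% in these data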;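 also: 0% = DAX-1 cells with DMSO and 100% = cells lacking DAX-1 with DMSO; higher inhibition means more luminescence from relief of DAX-1 repression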
# hgDAF-12 ag: activates the H. glycines DAF-12 receptor ligand-binding domain; HEK293 GAL4-hgDAF12 UAS-luciferase reporter, agonist luminescence; normalized to butyrate control; activation, % at 6.8 µM; hit rate 1.8% among 370,000; AID 687014;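 active = activation above a cutoff set at the mean of all screened compounds plus 3 SD, cut at about 10% in these data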;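 also: 0% = DMSO wells and 100% = sodium butyrate wells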
# hcDAF-12 act: activates DAF-12 receptor from parasite H. contortus. HEK293 hcDAF-12 lit1-tk-luc reporter, luminescence; 0% DMSO, 100% Δ7-dafachronic acid. activation, % at 6.8 µM. hit rate 1.4% among 370,000;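 active = activation above the mean of all tested compounds plus 3 SD, cut at about 5.5% in these data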;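 also: 100% = response to 3 µM Δ7-dafachronic acid high control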
# DAX1 inh confirm: NR0B1 (human) inhibition, confirmation; shares compounds with DAX1 inh-2; HEK293T StAR-promoter luciferase reporter, SF-1/DAX-1 repression; inhibition, % at 6.8 µM; hit rate 87% among 2,400; AID 652134;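 active = inhibition above the average of every tested compound plus 3 SD, cut at about 3.8% in these data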;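 also: 0% = DAX-1 cells with DMSO and 100% = no DAX-1 control cells with DMSO; active compounds raise luminescence by relieving repression of the StAR reporter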
# Target sequence (P51843 whole entry, looked up): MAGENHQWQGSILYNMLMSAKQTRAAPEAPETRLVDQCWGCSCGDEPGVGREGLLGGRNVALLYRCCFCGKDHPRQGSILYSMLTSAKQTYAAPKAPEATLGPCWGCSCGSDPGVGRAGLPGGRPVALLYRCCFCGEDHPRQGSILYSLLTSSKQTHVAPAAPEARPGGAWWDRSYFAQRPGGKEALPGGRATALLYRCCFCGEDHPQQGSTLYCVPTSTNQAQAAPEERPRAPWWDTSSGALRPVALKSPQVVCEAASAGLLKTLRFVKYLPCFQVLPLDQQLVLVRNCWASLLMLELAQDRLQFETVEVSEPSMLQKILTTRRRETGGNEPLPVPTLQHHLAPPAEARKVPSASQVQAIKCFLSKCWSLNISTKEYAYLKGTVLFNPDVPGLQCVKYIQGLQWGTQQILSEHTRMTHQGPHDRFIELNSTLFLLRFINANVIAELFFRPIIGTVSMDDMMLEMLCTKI
# SF1 mutant ctr: counter-screen for DAX1 inhibitors: nonselective inhibitors with SF-1 AF2 mutant; shares compounds with DAX1 inh-2; HEK293 StAR-luciferase, luminescence; inhibition, % at 6.8 µM; hit rate 78% among 2,400;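 active = inhibition above the mean of all tested compounds plus 3 SD, cut at about 3% in these data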;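 also: 0% = DAX-1 transfected cells with DMSO and 100% = cells without DAX-1 with DMSO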
# The depositor's hits bear a star; x = not tested or not shown. Sampled rows, rich in hits. Any-hit rate of the full collection: about 4.1%.
SMILES,DAX1 inh-1,ssDAF12 agonist,DAX1 inh-2,hgDAF-12 ag,hcDAF-12 act,DAX1 inh confirm,SF1 mutant ctr
O=C(Nc1ccc(F)cc1F)c1ccc2c(=O)n3c(nc2c1)CCC3,0.5,-0.1,10.6*,12.7*,3.2,7.9*,6.5*
Cc1c(C)c2ccc(OCC(=O)Nc3nccs3)cc2oc1=O,-2.1,0.1,1.4,11.3*,5.2,x,x
O=C(CSC1=NS(=O)(=O)c2cc(F)ccc2N1)Nc1ccc(F)cc1,0.1,-0.4,-0.7,2.4,-1.0,x,x
CCCCCC[C@H](CN(CCCC)S(C)(=O)=O)c1ccccc1,x,-1.6,-1.1,-2.8,-3.0,x,x
O=C(Nc1ccc(Cl)c(Cl)c1)N1CCCCCC1,0.6,-0.4,5.3*,6.8,0.3,8.8*,4.8*
C=C(c1ccc(OC)cc1)c1ccc(OC)cc1,0.8,-1.1,0.4,1.2,0.9,x,x
Nc1nc(-c2ccccc2)c(N=Nc2ccccc2Cl)s1,-0.5,-0.8,-1.1,4.7,5.8*,x,x
COc1cc(C(=O)NCCC(=O)NC(C)C)cc(OC)c1OC,-0.2,-1.1,5.3*,3.7,-1.7,0.1,-2.1
C[C@@H]1CN([C@@H](C)CO)C(=O)c2cc(NC(=O)c3ccncc3)ccc2O[C@@H](C)CCCCO[C@@H]1CN(C)C(=O)Cc1ccccc1,0.4,0.2,0.0,1.4,0.7,x,x
Cc1[nH]n(-c2cccc(Cl)c2)c(=O)c1C=NCc1ccco1,5.7*,0.5,5.8*,11.6*,4.2,8.3*,5.1*
C/C(=N\Nc1nc(C(=O)O)cs1)c1ccccc1,x,-0.5,-0.1,2.9,-0.4,x,x
O=[N+]([O-])c1ccccc1S(=O)(=O)Nc1cccc(-c2ccc(N3CCOCC3)nn2)c1,0.6,-0.4,5.2*,5.3,0.5,7.0*,5.2*
CCCN1CCc2c(sc(NC(=O)CCS(=O)(=O)c3ccccc3)c2C(=O)OC)C1,0.7,-0.1,7.3*,0.1,1.1,7.9*,4.7*
CC1=C(C(=O)Nc2ccc(CC(=O)NCc3ccc(OC(C)C)cc3)cc2)SCCO1,-0.2,1.0*,14.6*,7.9,5.9*,22.9*,-3.2
S=C(NCCCCN(Cc1ccc(Cl)cc1)c1ccc(Br)cn1)NCCCc1cnc[nH]1,x,-1.4,-8.7,-9.5,-2.9,x,x
O=C(c1ccccc1)c1ccc(O)cc1O,3.2,-1.6,-0.2,-0.3,-0.3,x,x
O=C(c1cc(-c2ccccc2O)on1)N1CCOCC1,2.8,-0.5,1.0,8.7,-0.1,x,x
COc1ccc(C(=O)Nc2nnc(SCC(=O)NCc3ccco3)s2)c(OC)c1,-1.7,0.1,5.0*,9.6,2.2,5.5*,0.5
Cc1nc2ccccc2c(=O)n1NC(=O)c1ccc(Cl)c(Cl)c1,0.7,-0.5,0.1,-0.9,-1.0,x,x
CCOC(=O)[C@]12CCCC3=C1N(CCC3)C(=O)[C@@H](CC(=O)NCCCOC)C2,x,-0.5,-0.5,1.5,-1.3,x,x
Cc1ccsc1C(=O)OCC(=O)N1CCc2ccccc2C1,2.5,-0.3,6.9*,10.7*,2.4,12.6*,5.9*
COc1ccc(NC(=S)NC(=O)c2ccccc2)cn1,1.2,-0.3,4.6*,13.2*,1.5,3.5,4.3*
O=C(CSc1nnc(-c2ccccc2Cl)o1)Nc1ccccn1,-1.3,-0.8,6.1*,11.1*,2.9,17.1*,6.7*
CCN(CC)C(=O)N1CCC(NC(=O)c2ccccc2)CC1,4.7*,-0.9,0.0,2.8,-2.2,x,x
Cc1cccc(-c2nc3sc(C)cc3c(=O)o2)c1,-0.9,-1.4,0.4,-4.0,-1.2,x,x
SMILES,DAX1 inh-1,ssDAF12 agonist,DAX1 inh-2,hgDAF-12 ag,hcDAF-12 act,DAX1 inh confirm,SF1 mutant ctr
O=C(Nc1ccc(Br)cc1)N1CCCCCC1,1.0,0.2,7.2*,6.7,0.8,4.8*,3.3*
Clc1ccccc1CSc1cnnc2ccccc12,1.3,-0.9,5.3*,5.6,1.9,3.2,1.5
C[C@@H]1CN([C@H](C)CO)C(=O)CCCn2nncc2CO[C@@H]1CN(C)S(=O)(=O)c1ccc2c(c1)OCCCO2,0.8,-1.1,4.8*,2.7,1.9,2.2,2.3
CC1CCCCN1CCCNC(=O)CN1C(=O)c2cccnc2Oc2ccc(Cl)cc21 (stereo unspecified),-0.2,-1.0,0.7,0.2,-2.2,x,x
COc1cc(Cl)c(C)cc1NC(C)C(=O)Nc1cc(C(F)(F)F)ccc1N1CCOCC1 (stereo unspecified),-0.4,-0.2,-0.5,-0.7,0.2,x,x
OC[C@@H]1CN(CCN2CCOCC2)C[C@H](n2cnc3c(NC4CCCC4)ncnc32)O1,x,-0.8,-0.6,-1.1,-2.1,x,x
COc1ccccc1C(=O)NC1CCCCN(Cc2ccc(OC(F)(F)F)cc2)C1=O (stereo unspecified),x,-1.1,-0.5,4.4,-0.9,x,x
CC(=O)Nc1ccc(NC(=O)COc2ccc3c(c2)CCC3)cc1,1.9,-1.3,0.2,-0.6,0.2,x,x
S=C(Nc1cccc(Cl)c1Cl)N1CCCC1,0.4,-0.3,0.4,-0.1,5.4,x,x
CN(C(=O)c1cc2c(=O)n3ccccc3nc2n1C)C1CCCCC1,-0.3,-0.4,10.4*,9.0,2.4,12.0*,6.3*
COc1cc2nn(-c3ccccc3N)nc2cc1OC,2.5,0.1,4.7*,10.9*,3.2,6.7*,4.8*
Cc1ccccc1S(=O)(=O)/N=C(/Nc1nc2ccccc2s1)c1ccccc1,0.4,-0.1,5.5*,11.2*,2.5,3.8*,4.1*
CCOc1c(Cl)cc(C(=O)Nc2cccc(C(=O)O)c2)cc1Cl,-3.2,-0.5,7.6*,6.0,3.7,6.5*,4.6*
COc1ccc(C(=O)Nc2ccnn2C2CCN(C(=O)CCC(F)(F)F)CC2)cc1,-0.2,-1.0,5.7*,8.6,4.7,6.4*,8.0*
O=C1Nc2ccccc2N(C(=O)c2ccc(-c3ccccc3)cc2)C1c1nc2ccccc2[nH]1 (stereo unspecified),x,0.8,19.8*,25.6*,9.1*,8.2*,4.8*
COc1ccc(C(=O)Nc2nnc(SCC(=O)NC3CCCC3)s2)c(OC)c1,1.1,2.3*,10.4*,10.9*,2.8,8.4*,2.7
CC1(C)CC2(CC(C)(C)N1)OC(=O)N1CCc3ccccc3C12C (stereo unspecified),4.2*,0.1,-0.9,1.6,0.8,x,x
O=C(Nc1ccc(Br)cc1)N1CCc2ccccc2C1,1.4,-0.4,5.3*,5.3,1.4,5.5*,3.0*
O=CNc1cc(-c2cccc(F)c2)cn2c(-c3ccc(F)c(Cl)c3)cnc12,x,-0.6,0.9,3.9,-0.5,x,x
N/C(=N\OC(=O)c1ccc(Cl)cc1)c1ccn[nH]1,-1.3,0.2,14.9*,9.7,4.8,12.6*,7.8*
O=[N+]([O-])c1cc(S(=O)(=O)C(F)(F)F)ccc1NCC1CCCO1 (stereo unspecified),-1.7,-1.1,-0.2,-1.4,-1.6,x,x

# From PubChem
